An excerpt weighted towards active compounds, which were near 12% of everything screened.
HP1b binding inh – HTS for Inhibitors of HP1-beta Chromodomain Interactions with Methylated Histone Tails | Chromobox protein homolog 1 (Homo sapiens), P83916 | AlphaScreen HP1-beta / biotin-H3K9me3 peptide binding | Potency, µM (titrated, usually from 114 µM), hits mostly inhibitors | hit rate 0.56% among 390,000; further: nearly all actives have a fitted effect of over 70% in size
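Compound inhibition of the preformed complex between 50 nM HP1-beta and 50 nM biotinylated H3K9me3 peptide was read by AlphaScreen. Buffer was PBS pH 7.4 with 0.01% Tween-20. Incubations ran 30 min at room temperature, with 10 ug/mL donor/acceptor beads.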
Sfp PPTase inh – qHTS Assay for Inhibitors of Bacillus subtilis Sfp phosphopantetheinyl transferase (PPTase). Biochemical Sfp PPTase activity, qHTS. Potency, µM, actives largely listed as inhibitors. 4'-phosphopantetheinyl transferase ffp (Bacillus subtilis), Q9F4F7. hit rate 3.5% among 310,000;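 further: the enzyme is Sfp with the accession as filed and its product quenches rhodamine fluorescence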
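Fluorescence-quenching assay: 15 nM Sfp-PPTase preincubated 15 min at room temperature with compound, then 5 uM rhodamine-CoA and 12.5 uM BHQ-2-labelled YbbR peptide added. Fluorescence (ex 525/em 598 nm) read at start and after 30 min; difference gives rate.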
JMJD2A Tudor – qHTS Assay for Inhibitors of JMJD2A-Tudor Domain | hit rate 4.4% among 390,000 | AlphaScreen JMJD2A-Tudor / H3K4me3 peptide binding | Lysine-specific demethylase 4A (Homo sapiens), O75164 | AID 504339, 2011 | Potency, µM (titrated, usually from 114 µM), hits mostly inhibitors; further: nearly all actives have a fitted effect of over 50% in size
PLK1 PBD inh – qHTS for Inhibitors of PLK1-PDB (polo-like kinase 1 - polo-box domain): Primary Screen; Serine/threonine-protein kinase PLK1 (Homo sapiens), P53350; Plk1 PBD binding of FITC phosphopeptide, fluorescence polarization; Potency, µM, usual class: inhibitors; hit rate 2.8% among 360,000; further: series mostly up to about 57 µM; nearly all actives have a fitted effect of over 65% in size
Target sequence (P53350 whole entry, looked up, the tested form may be a part): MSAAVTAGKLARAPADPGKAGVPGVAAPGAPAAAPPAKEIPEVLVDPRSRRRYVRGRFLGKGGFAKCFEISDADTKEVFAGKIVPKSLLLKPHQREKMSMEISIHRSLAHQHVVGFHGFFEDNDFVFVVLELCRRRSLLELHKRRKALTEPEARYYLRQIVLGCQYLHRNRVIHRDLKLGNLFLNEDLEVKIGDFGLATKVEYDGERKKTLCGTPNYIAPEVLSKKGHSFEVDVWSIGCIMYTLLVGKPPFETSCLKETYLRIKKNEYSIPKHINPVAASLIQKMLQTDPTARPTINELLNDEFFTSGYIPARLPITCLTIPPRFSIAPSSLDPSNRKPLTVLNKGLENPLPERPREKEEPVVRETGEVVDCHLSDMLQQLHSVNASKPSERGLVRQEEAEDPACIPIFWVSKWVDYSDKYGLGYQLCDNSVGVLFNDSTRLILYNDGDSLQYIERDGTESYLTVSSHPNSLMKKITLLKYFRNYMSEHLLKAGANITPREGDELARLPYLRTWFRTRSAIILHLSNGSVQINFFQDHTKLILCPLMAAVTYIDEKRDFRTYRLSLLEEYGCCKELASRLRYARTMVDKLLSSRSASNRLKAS
G9a inh – qHTS Assay for Inhibitors of Histone Lysine Methyltransferase G9a. Histone-lysine N-methyltransferase EHMT2 (Homo sapiens), Q96KQ7. G9a H3K9 monomethylation, AlphaScreen, 2 h. hit rate 8.8% among 350,000. Potency, µM (top dose mostly 102 µM), actives largely listed as inhibitors; further: nearly all actives have a fitted effect of over 75% in size
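Step 1: enzyme (final 20 nM) with compound, 15 min RT. Step 2: substrate peptide 500 nM and SAM 20 uM, 2 h RT. Step 3: anti-H3K9me1 antibody and AlphaScreen beads, 10 min, then plate read.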
BAZ2B block – qHTS Assay for Inhibitors of BAZ2B; Bromodomain adjacent to zinc finger domain protein 2B (Homo sapiens), Q9UIF8; AlphaScreen BAZ2B-H3K14Ac peptide displacement; Potency, µM (doses to about 114 µM), usual class: inhibitors; hit rate 4.4% among 360,000; AID 504333, 2011; further: nearly all actives have a fitted effect of over 60% in size
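AlphaScreen displacement: compounds (up to 110uM) incubated 30 min at room temperature with a preformed 50 nM BAZ2B/50 nM biotinylated H3K14Ac peptide complex in PBS pH 7.4 with Tween-20. Donor and acceptor beads at 10 ug/mL final added, 20 min light-protected before reading.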
Hits are given with their value; – = inactive; ? = inconclusive; · = no result shown; [ ] = dose if it differs, or a comment. The call rests on the fitted dose curve; in most records, active means well fitted curve in the direction sought with a large enough effect; inconclusive means small, poorly fitted or top-dose-only effect, or another doubt; inactive means no such curve, though single readings can be large; an effect the other way counts as inactive or inconclusive.

SMILES | HP1b binding inh | Sfp PPTase inh | JMJD2A Tudor | PLK1 PBD inh | G9a inh | BAZ2B block
CSc1ccccc1NC(=O)CN(C)C(C)C(=O)NCc1ccc2c(c1)OCO2 (configuration not stated) | ? | · | 5µM | – | · | ·
COc1ccccc1C(=O)NCC(c1ccco1)N1CCc2ccccc21 (configuration not stated) | – | · | ? | – | 50µM | 50µM
CCOC(=O)C1=C(C)N(C[C@@H]2CC[C@@H](Cc3ccc(-c4ccccc4)cc3)O2)C(=O)NC1c1ccc(SCc2ccco2)c([N+](=O)[O-])c1 (some centres not stated) | – | · | 40µM | ? | · | ·
O=C(Nc1sc2c(c1C(=O)O)CCC2)c1ccc(F)cc1 | – | – | – | – | 40µM | ?
c1ccc(SCCc2ccncc2)cc1 | – | – | – | 21µM | –[12.7 µM] | –
Cc1ccc(S(=O)(=O)O/N=C2/CCCc3occc32)cc1 | – | – | ? | – | 50µM | –
CCOc1ccc(S(=O)(=O)n2nc(C)cc2C)cc1 | – | – | – | – | – | –
CCN(CCNC(=O)C1CCN(S(=O)(=O)c2cccc3nsnc23)CC1)c1ccccc1 | – | – | ? | – | 50µM | ?
O=C(CN1C(=O)c2ccccc2C1=O)NN1C(=O)c2ccccc2C1=O | – | 45µM | – | – | ? | ?
CC(C)(C)c1ccc(OCCCn2ccnc2)cc1 | ? | – | 25µM | – | 22µM | 50µM
COC(=O)c1ccc(C(NC(=O)OCc2ccccc2)/C(C)=C/[C@@H](C)C(=O)N(C)Cc2cccnc2)cc1 (some centres not stated) | · | – | · | · | · | ·
N#CC(C#N)=Cc1c[nH]c(=O)c(C#N)c1Nc1ccccc1 | – | · | – | – | · | ·
COc1ccccc1NC(=O)C1=C(C)Nc2ncnn2C1c1ccc[nH]1 (configuration not stated) | – | · | 56µM | · | – | ?
COc1ccc(C(=O)Nc2cccc(OCc3cc(=O)n4c5c(sc4n3)CCCC5)c2)cc1 | – | · | – | · | – | –
Cc1cccc(C(=O)NC2=NC(c3ccc(Cl)cc3)CC(=O)N2)c1 (configuration not stated) | – | · | – | · | – | –
Cn1nc(C(=O)NCC(=O)Nc2ccc(F)c(F)c2F)c2ccccc2c1=O | – | · | – | – | – | –
CCn1ccc2cc(S(=O)(=O)N3CCC(C(=O)NCc4ccc(OC)cc4)CC3)ccc21 | – | · | – | · | – | –
Cc1ccn2c(NC3CCCCC3)c(-c3cccc(-c4cccc(Cl)c4)c3)nc2c1 | – | · | ? | – | –[2.33 µM] | ?
CCc1n[nH]c(=S)n1/N=C/c1cc(Br)c(OC)cc1OC | – | – | ? | – | 2.5µM | –
COc1ccccc1/C=C1\SC(=S)N(N2C(=O)CCCC2=O)C1=O | ? | – | ? | – | 20µM | ?
CC(C[N+](C)(C)C)OC(=O)C1(c2ccccc2)CCCC1 (configuration not stated) | – | – | – | – | –[12.7 µM] | –
Cc1cc(NC(=O)Cc2ccc(Br)cc2)no1 | – | – | – | – | – | –
CCOC(=O)c1c(C)[nH]c(C)c1C(=O)COC(=O)/C=C/c1ccccc1[N+](=O)[O-] | ? | · | 89.1µM | – | · | ·
O=C(c1csnn1)N1CCC2(CC1)CCN(c1ccccc1)CC2 | · | – | · | · | –[12.7 µM] | ·
COC(=O)NC(c1ccco1)[C@@]1(C(=O)OC)CCCC1=O (some centres not stated) | · | – | · | · | · | ·
SMILES | HP1b binding inh | Sfp PPTase inh | JMJD2A Tudor | PLK1 PBD inh | G9a inh | BAZ2B block
CC1=C(C(=O)N(C)C)CC(CC(=O)NCCCCc2ccccc2)C(=O)N1CCCN1CCCC1=O (configuration not stated) | · | · | · | – | · | ·
CCCCc1nc2c(c3c1C[C@H](C)OC3)CN(C(=O)Cc1cccc(OC)c1)CC2 | · | – | · | · | · | ·
COCC(C)n1c(SCC(=O)NC(=O)NC2CCCC2)nc2ccccc2c1=O (configuration not stated) | – | · | – | – | –[12.7 µM] | –
C=CCN1C(=O)C(CC(=O)O)SC1=Nc1ccc(N=Nc2ccccc2)cc1 (configuration not stated) | – | – | ? | – | 39.8µM | 39.8µM
Cc1cc(Cl)ccc1OCC(=O)Nc1c(C(=O)c2ccccc2)oc2ccccc12 | – | · | – | · | – | –
CCc1cccc(OCCCCN(CC)CC)c1 | – | – | 3.55µM | – | –[12.7 µM] | ?
Cc1cccc(NC(=O)Nc2c(C)n(C)n(-c3ccccc3)c2=O)c1 | – | – | ? | 24µM | –[0.501 µM] | –
CCCCOC(=O)C1CN(c2ccccc2)N=C1C(C)=O (configuration not stated) | – | – | – | 27µM | · | –
O=C(O)CCN1C(=O)C(=C2CCCCCC2)SC1=S | – | 50µM | – | ? | 45µM | –
Cn1c2ccccc2c2cnn(CC(=O)NCCCN3CCCCC3)c(=O)c21 | – | · | – | · | – | –
CC(C)C(=O)SCCCCCCC(=O)Nc1nc(-c2ccccc2)cs1 | · | – | · | · | · | ·
O=C(Cn1sc2ccccc2c1=O)Nc1ccc(Br)cc1 | · | · | · | 3µM | · | ·
COc1ccc(NC(=S)NCCc2c[nH]c3ccc(OC)cc23)c(OC)c1 | – | – | ? | – | · | 45µM
COc1ccc(C(CCNCc2ccc(N(C)C)cc2)C(C)C)cc1 (configuration not stated) | ? | – | 31.6µM | – | 31.6µM | 25.1µM
CO[C@H]1COC(=O)C/C=C\[C@@H](C)[C@H](OC)COC(=O)CCC[C@@H]1C | · | – | · | · | · | ·
CC1C(=O)C(C)(C)C(=O)OC1c1ccccc1 (configuration not stated) | – | – | – | – | – | –
C#CCOc1ccc(-c2nnc(Nc3ccc(NC(C)=O)cc3)c3ccccc23)cc1 | – | · | – | · | – | –
COc1ccc(CNc2nc(=S)[nH]c3cc(OC)c(OC)cc23)cc1 | – | – | ? | – | 10µM | ?
Cn1c(=O)[nH]c(=O)c2c1nc(SCCC(=O)O)n2Cc1cccc(Br)c1 | – | – | – | – | 35µM | –
Cc1noc(C)c1-c1ccc2ncnc(NCC3CCN(C)CC3)c2c1 | · | – | ? | · | · | ·
CC(C(=O)Nc1nccs1)N1C(=O)c2ccccc2S1(=O)=O (configuration not stated) | – | · | – | – | – | –
